{
  "source": "PubChem BioAssay AID504332",
  "about": "(National Center for Advancing Translational Sciences (NCATS), 2011)",
  "note": "The campaign covered roughly 350,000 compounds. About 31,000 (8.9%) were called active. A call without a number means that no potency is given here. Roughly 15% stayed inconclusive and do not appear here. This excerpt belongs to a sample that is enriched for actives. A number with no mark means an inactive call. The call rests on the fitted dose curve; in most records, active means well fitted inhibition curve with a large enough effect; inconclusive means small, poorly fitted or top-dose-only effect; inactive means no such curve, though single readings can be large or run the other way. Potency means the concentration at half of the fitted maximal effect.",
  "data": [
    {"molecular_target": "Histone-lysine N-methyltransferase EHMT2 (Homo sapiens) (UniProt Q96KQ7)", "sequence (Q96KQ7 913-1193 limits assumed)": "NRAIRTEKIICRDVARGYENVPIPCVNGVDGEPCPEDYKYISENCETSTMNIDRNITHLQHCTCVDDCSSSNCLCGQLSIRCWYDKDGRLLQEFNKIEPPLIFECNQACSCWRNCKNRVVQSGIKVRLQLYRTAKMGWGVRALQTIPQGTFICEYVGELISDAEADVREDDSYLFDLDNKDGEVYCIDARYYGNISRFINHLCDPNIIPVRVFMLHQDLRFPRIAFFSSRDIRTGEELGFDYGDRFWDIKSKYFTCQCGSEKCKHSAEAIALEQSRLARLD", "assay": "qHTS Assay for Inhibitors of Histone Lysine Methyltransferase G9a; further: nearly all actives have a fitted effect of over 75% in size", "conditions": "G9a H3K9 monomethylation, AlphaScreen, 2 h; series mostly up to 59 µM", "outline": "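AlphaScreen read-out: biotin-H3K9 peptide (500 nM) methylation by 20 nM enzyme with 20 uM SAM, 2 h at room temperature after 15 min compound preincubation; anti-monomethyl H3K9 antibody plus donor/acceptor beads, 10 min dark.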", "values": [
      {"smiles": "O=C(NCCCn1ccnc1)C(=O)c1cn(CC(=O)N2CCCCCC2)c2ccccc12", "Potency": "inactive"},
      {"smiles": "O=C(c1cnc(Cl)c(Cl)c1)N1CCN(S(=O)(=O)c2ccc(F)cc2)CC1", "activity, negative = inhibition": "1.49% [at 102 µM]"},
      {"smiles": "CN(CCNC(=O)c1cc2c(-c3ccccc3F)nn(C)c2s1)C1CCCCC1", "Potency": "inactive"},
      {"smiles": "CCc1ccc(S(=O)(=O)Nc2cc3c(cc2N2CCCCC2)n(C)c(=O)c(=O)n3C)cc1", "Potency": "44.7 µM (active)"},
      {"smiles": "CCc1ccccc1OCC(=O)Nc1ccc(C)c(S(=O)(=O)N2CCCCCC2)c1", "activity, negative = inhibition": "18.3% [at 12.7 µM]"},
      {"smiles": "CCOc1ccc(C(=O)Nc2cc(OC)ccc2OC)cc1", "activity, negative = inhibition": "20% [at 102 µM]"},
      {"smiles": "COc1cc(OC)c(C(=O)Nc2ccccc2-c2ccccc2)cc1OC", "Potency": "inactive"},
      {"smiles": "c1ccc(Cc2ccc(OCCn3ccnc3)cc2)cc1", "Potency": "inactive"},
      {"smiles": "CC1=C(C(=O)Nc2ccccc2)C(c2cccs2)C(C#N)=C(SCC#N)N1", "note": "(configuration not stated)", "Potency": "12.6 µM (active)"},
      {"smiles": "CN(Cc1ccccc1)C(=O)c1cn(C)c2ccc(S(=O)(=O)N(C)C3CCCCC3)cc2c1=O", "Potency": "inactive"},
      {"smiles": "Cc1cccc(-c2nc(CS(=O)CC(=O)NC(C)CCc3ccccc3)c(C)o2)c1", "note": "(configuration not stated)", "activity, negative = inhibition": "-5.87% [at 102 µM]"},
      {"smiles": "CCCCOc1ccc(CNC(=O)c2ccc3c(c2)N(C)C(=O)C2CCCCN32)cc1", "note": "(configuration not stated)", "Potency": "inactive"},
      {"smiles": "CCC1=NN2C(=N)/C(=C/c3cc(C)n(-c4ccccc4)c3C)C(=O)N=C2S1", "Potency": "inactive"},
      {"smiles": "Oc1c(C(c2ccco2)N2CCC3(CC2)OCCO3)sc2ncnn12", "note": "(configuration not stated)", "Potency": "35.5 µM (active)"},
      {"smiles": "CCOC(=O)C1CCCCN1Cc1ccc(OC)c(OC)c1OC", "note": "(configuration not stated)", "Potency": "12.6 µM (active)"},
      {"smiles": "O=C(NCCc1c[nH]c2ccccc12)c1cc2ccccc2oc1=O", "Potency": "inactive"},
      {"smiles": "COc1cc(Nc2nc(-c3ccc(OC)c(OC)c3)nc3ccccc23)cc(OC)c1", "Potency": "inactive"},
      {"smiles": "O=C(COc1ccccc1)N1CCc2ccccc2C1", "activity, negative = inhibition": "-42.6% [at 102 µM]"},
      {"smiles": "CCC1(C)Cc2c(sc3nc(SC)nc(N)c23)CO1", "note": "(configuration not stated)", "Potency": "inactive"},
      {"smiles": "COC(=O)c1ccccc1N=Nc1c(C)[nH][nH]c1=O", "Potency": "inactive"},
      {"smiles": "Cc1ccn2c(Nc3ccc4c(c3)OCCO4)c(-c3ccc(C)s3)nc2c1", "Potency": "inactive"},
      {"smiles": "CCC(=O)N1CCc2cc(Br)cc(S(=O)(=O)NCc3ccc(Cl)cc3)c21", "Potency": "inactive"},
      {"smiles": "COc1ccc(-c2nc(Cn3c(=O)cc(C)c4c(C)nn(-c5ccccc5)c43)c(C)o2)cc1OC", "Potency": "inactive"},
      {"smiles": "CCn1c(CNC(=O)c2ccc(OC)c(OC)c2)nnc1SCC(=O)Nc1ccccc1", "Potency": "inactive"},
      {"smiles": "CC(=O)c1c(C)n(-c2ccc(C)cc2)c2ccc(O)cc12", "Potency": "inactive"},
      {"smiles": "CCOc1ccccc1-c1nc(CN2CCC(C(=O)N3CCOCC3)CC2)c(C)o1", "Potency": "89.1 µM (active)"},
      {"smiles": "Cc1ccc(NC(=O)C(Cc2ccccc2)NS(=O)(=O)c2ccc3c(c2)oc(=O)n3C)cc1C", "note": "(configuration not stated)", "Potency": "inactive"},
      {"smiles": "CCOC(=O)Cn1c(SC)nc2sc3c(c2c1=O)CC(C)(C)OC3", "Potency": "inactive"},
      {"smiles": "Cc1ccccc1NC(=O)CN1C(=O)C(C)(C)c2ccccc21", "Potency": "inactive"},
      {"smiles": "CC1C(=O)Nc2ccc(S(=O)(=O)N3CCN(c4ccccc4F)CC3)cc2NC1=O", "note": "(configuration not stated)", "Potency": "inactive"},
      {"smiles": "O=C(CSc1ccc(-c2ccc(F)cc2)nn1)Nc1ccc2c(c1)OCCO2", "Potency": "inactive"},
      {"smiles": "Cc1ccc(Nc2c(-c3ccc(N(C)C)cc3)nc3nc[nH]n23)cc1", "Potency": "2.51 µM (active)"},
      {"smiles": "Brc1ccc(-c2nn[nH]n2)cc1", "Potency": "inactive"},
      {"smiles": "CCOc1ccccc1N(CC)C(=O)Nc1cn(C)c(=O)c2ccccc12", "Potency": "inactive"},
      {"smiles": "CCc1cc(-c2n[nH]c(=S)n2CC(C)C)cs1", "Potency": "1.78 µM (active)"},
      {"smiles": "CCOC(=O)C(=O)C1C(=O)Nc2ccccc21", "note": "(configuration not stated)", "activity, negative = inhibition": "-47.2% [at 2.33 µM]"},
      {"smiles": "Oc1ccc(CN2CCN(c3ncccn3)CC2)cc1", "Potency": "79.4 µM (active)"},
      {"smiles": "COc1ccc(-n2cnc3cc(C(=O)NC4CCCC4)ccc32)cc1", "Potency": "inactive"},
      {"smiles": "COC(=O)C1(C)NC(c2ccc(F)cc2)C2C(=O)N(c3ccccc3)C(=O)C21", "note": "(configuration not stated)", "Potency": "inactive"},
      {"smiles": "O=C(c1ccc(C(F)(F)F)cc1)C1CCCN(C(=O)c2csnn2)C1", "note": "(configuration not stated)", "Potency": "inactive"},
      {"smiles": "Cc1cc(C)cc(OCC(=O)Nc2nc(-c3ccc(F)cc3)ns2)c1", "Potency": "inactive"},
      {"smiles": "O=C(NNC(=O)c1cc(S(=O)(=O)N2CCCCC2)ccc1Cl)c1ccccc1O", "activity, negative = inhibition": "36.2% [at 12.7 µM]"},
      {"smiles": "COC(=O)c1ccc(/C=N/OCC(=O)Nc2cc(F)ccc2F)cc1", "Potency": "inactive"},
      {"smiles": "COc1ccc(C(=O)C2CCCN(Cc3ccc4nonc4c3)C2)c(C)c1", "note": "(configuration not stated)", "Potency": "inactive"},
      {"smiles": "COc1ccc(-n2c(SCC(=O)Nc3ccc(Cl)c(C)c3)nc3n[nH]c(C)c3c2=N)cc1", "Potency": "inactive"},
      {"smiles": "CCCCNC(=O)N1CCCC(N(C)CCc2ccc(OC)c(OC)c2)C1", "note": "(configuration not stated)", "Potency": "inactive"},
      {"smiles": "COc1ccc(CCNC(=O)COC(=O)Cc2cccc(F)c2)cc1", "activity, negative = inhibition": "5.11% [at 0.501 µM]"}
    ]}
  ]
}
